Assay results taken from PubChem BioAssay AID1159580 (chemical genetic matrix, 2015).
Where “and” joins values, the source holds several entries; their conditions need not be identical. Identical values can stand only once. Hit rate of the full screen: of about 5,500 compounds, about 2,000 (36%) were called active. Roughly 18% stayed inconclusive and do not appear here. No stated cut-off is given here; in the data, active means normalized growth mostly below about 0.91 (no sharp cut-off); inconclusive means no clear call, values can overlap the other calls; inactive means mostly above about 0.92. This is one part of the list.

Test: chemical genetic growth profiling, strain panel (AID 1159580);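 further: tested at 20 µM; growth read once vehicle control cultures reached saturation at 30 °C; 1 = growth at the plate median or of vehicle wells; lower values mean less growth of the strain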
Settings: S. cerevisiae deletion strains, growth OD

Measured: normalized growth

O=C(O)CCCCC1CCSS1 (configuration not stated)
active: locus YHR079C, strain IRE1, active compounds read low 0.383 | locus YJR066W, strain TOR1, active compounds read low 0.812
inactive: locus YAL013W, strain DEP1, active compounds read low 0.97 | locus YAL021C, strain ccr4, active compounds read low 1 | locus YAL026C, strain drs2, active compounds read low 0.94 | locus YAL030W, strain snc1, active compounds read low 0.974 | locus YBL061C, strain skt5, active compounds read low 0.979 | locus YBR009C, strain hhf1, active compounds read low 0.933 | locus YBR021W, strain FUR4, active compounds read low 0.987 | locus YBR023C, strain chs3, active compounds read low 0.977 | locus YBR171W, strain sec66, active compounds read low 0.934 | locus YBR229C, strain ROT2, active compounds read low 0.953 | locus YBR231C, strain swc5, active compounds read low 0.979 | locus YBR279W, strain paf1, active compounds read low 0.978 | locus YCL011C, strain gbp2, active compounds read low 0.959 | locus YCL016C, strain dcc1, active compounds read low 0.983 | locus YCL029C, strain bik1, active compounds read low 0.993 | locus YCL061C, strain MRC1, active compounds read low 0.956 | locus YCL069W, strain vba3, active compounds read low 0.973 | locus YCR088W, strain abp1, active compounds read low 0.978 | locus YDL005C, strain med2, active compounds read low 1.02 | locus YDL035C, strain GPR1, active compounds read low 0.98 | locus YDL040C, strain nat1, active compounds read low 0.976 | locus YDL074C, strain BRE1, active compounds read low 0.99 | locus YDL101C, strain DUN1, active compounds read low 0.978 | locus YDL134C, strain PPH21, active compounds read low 0.974 | locus YDL185W, strain tfp1, active compounds read low 0.942 | locus YDL192W, strain arf1, active compounds read low 0.979 | locus YDR001C, strain nth1, active compounds read low 0.971 | locus YDR069C, strain doa4, active compounds read low 0.982 | locus YDR101C, strain arx1, active compounds read low 0.996 | locus YDR137W, strain rgp1, active compounds read low 0.883 | locus YDR150W, strain NUM1, active compounds read low 0.958 | locus YDR159W, strain sac3, active compounds read low 0.984 | locus YDR162C, strain NBP2, active compounds read low 0.938 | locus YDR195W, strain ref2 0.994 | locus YDR297W, strain sur2, active compounds read low 0.975 | locus YDR318W, strain mcm21, active compounds read low 0.992 | locus YDR334W, strain swr1, active compounds read low 0.978 | locus YDR335W, strain msn5, active compounds read low 0.97 | locus YDR388W, active compounds read low 0.985 | locus YDR392W, strain spt3, active compounds read low 0.888 | locus YDR502C, strain sam2, active compounds read low 0.975 | locus YEL003W, strain gim4, active compounds read low 0.961 | locus YEL037C, strain rad23, active compounds read low 0.976 | locus YEL061C, strain CIN8 (second series), active compounds read low 0.968 | locus YEL061C, strain CIN8, active compounds read low 0.975 | locus YER015W, strain faa2, active compounds read low 0.985 | locus YER016W, strain bim1, active compounds read low 0.983 | locus YER110C, active compounds read low 0.961 | locus YER111C, strain swi4, active compounds read low 0.963 | locus YER155C, strain BEM2 (second series), active compounds read low 0.922 | locus YER155C, strain BEM2, active compounds read low 0.989 | locus YER167W, strain BCK2, active compounds read low 0.981 | locus YFR010W, strain ubp6, active compounds read low 0.962 | locus YGL078C, strain dbp3, active compounds read low 0.981 | locus YGL086W, strain mad1, active compounds read low 0.97 | locus YGL167C, strain pmr1, active compounds read low 0.95 | locus YGL173C, strain kem1, active compounds read low 0.973 | locus YGL227W, strain vid30, active compounds read low 0.965 | locus YGL240W, strain doc1, active compounds read low 0.956 | locus YGL248W, strain PDE1, active compounds read low 0.981 | locus YGL253W, strain hxk2, active compounds read low 0.992 | locus YGR078C, strain PAC10, active compounds read low 0.999 | locus YGR135W, strain pre9, active compounds read low 0.982 | locus YGR229C, strain SMI1, active compounds read low 1.01 | locus YGR252W, strain gcn5, active compounds read low 0.873 | locus YHR013C, strain ard1, active compounds read low 0.935 | locus YHR027C, strain rpn1, active compounds read low 0.987 | locus YHR030C, strain SLT2, active compounds read low 0.98 and 0.943 | locus YHR079C, strain IRE1 (second series), active compounds read low 0.984 | locus YHR094C, strain hxt1, active compounds read low 0.981 | locus YHR129C, strain ARP1, active compounds read low 0.997 | locus YHR142W, strain chs7, active compounds read low 1.02 | locus YHR200W, strain rpn10, active compounds read low 0.991 | locus YIL066C, strain RNR3, active compounds read low 0.985 | locus YIL073C, strain SPO22, active compounds read low 0.978 | locus YIL125W, strain kgd1, active compounds read low 0.99 | locus YIR030C, strain dcg1, active compounds read low 0.978 | locus YJL092W, strain hpr5, active compounds read low 0.972 | locus YJL095W, strain BCK1 (second series), active compounds read low 0.975 | locus YJL095W, strain BCK1, active compounds read low 1.03 and 0.902 | locus YJL115W, strain asf1, active compounds read low 0.978 | locus YJL129C, strain trk1, active compounds read low 0.91 | locus YJL134W, strain LCB3, active compounds read low 0.977 | locus YJL154C, strain vps35, active compounds read low 0.975 | locus YJL164C, strain tpk1, active compounds read low 0.967 | locus YJL166W, strain qcr8, active compounds read low 0.976 | locus YJL168C, strain set2, active compounds read low 0.992 | locus YJL187C, strain SWE1 (second series), active compounds read low 0.992 | locus YJL187C, strain SWE1, active compounds read low 0.973 | locus YJR043C, strain POL32, active compounds read low 1.01
